The campaign covered roughly 350,000 compounds. About 260 (0.074%) were called active. A call without a number means that no potency is given here. About 8% were inconclusive and are not listed. Calls come from the whole dose curve; as a rule, active = well fitted inhibition curve with a large enough effect; inconclusive = small, poorly fitted or top-dose-only effect; inactive = no such curve, though single readings can be large or run the other way. This excerpt belongs to a sample that is enriched for actives.
Potency is the fitted concentration of half-maximal effect.

Ferritin light chain (Equus caballus), sequence (P02791 2-175 limits assumed): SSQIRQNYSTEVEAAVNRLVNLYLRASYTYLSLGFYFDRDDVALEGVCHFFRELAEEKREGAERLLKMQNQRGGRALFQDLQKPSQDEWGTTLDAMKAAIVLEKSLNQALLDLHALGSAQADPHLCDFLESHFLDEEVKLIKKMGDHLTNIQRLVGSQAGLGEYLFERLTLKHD

This test concerns the target Ferritin light chain (Equus caballus) (UniProt P02791). The test can be described thus: qHTS Assay for Identification of Novel General Anesthetics. Note: nearly all actives have a fitted effect of over 20% in size. The following applies: apoferritin/1-aminoanthracene competitive binding, fluorescence; series mostly up to 77.5 µM. An excerpt: Source: NIH Chemical Genomics Center [NCGC]
Assay Submitter: Roderic Eckenhoff, University of Pennsylvania
Screening Center PI: Christopher P. Austin, NIH
Probe Development: NIH Chemical Genomics Center [NCGC]
Anesthetic development has remained a largely empirical process. There are growing concerns about the cognitive effects of known general anesthetics and acceleration of the onset of neurodegenerative disease. The compounds' toxicity and multiple specific binding targets in the mammalian brain [4] has made them less attractive as drug leads. In this assay, a GABAergic mimetic model system, apoferritin and a profluorescent 1-aminoanthracene ligand (1-AMA), was used to construct a competitive binding assay for identification of novel general anesthetics. The assay was validated for 1-AMA using other known anesthetics, such as isoflurane (CID:3763) and propofol (CID: 4943), [6].
[1] S.L. Bianchi, T. Tran, C. Liu, S. Lin, Y. Li, J.M. Keller, R.G. Eckenhoff, and M.F. Eckenhoff, Brain and behavior changes in 12-month-old Tg2576 and nontransgenic mice exposed to anesthetics. Neurobiol Aging 29 (2008) 1002-10.
[2] Z. Xie, Y. Dong, U. Maeda, R.D. Moir, W. Xia, D.J. Culley, G. Crosby, and R.E. Tanzi, The inhalation anesthetic isoflurane induces a vicious cycle of apoptosis and amyloid beta-protein accumulation. J Neurosci 27 (2007) 1247-54.
[3] P. Honegger, and J.M. Matthieu, Selective toxicity of the general anesthetic propofol for GABAergic neurons in rat brain cell cultures.
[4] M.F. Eckenhoff, K. Chan, and R.G. Eckenhoff, Multiple specific binding targets for inhaled anesthetics in the mammalian brain. J Pharmacol Exp Ther 300 (2002) 172-9.
[5] C.A. Butts, J. Xi, G. Brannigan, A.A. Saad, S.P. Venkatachalan, R.A. Pearce, M.L. Klein, R.G. Eckenhoff, and I.J. Dmochowski, Identification of a fluorescent general anesthetic, 1-aminoanthracene. Proc Natl Acad Sci U S A 106 (2009) 6501-6.
[6] W.A. Lea, J. Xi, A. Jadhav, L. Lu, C.P. Austin, A. Simeonov, and R.G. Eckenhoff, A high-throughput approach for identification of novel general anesthetics. PLoS One 4 (2009) e7150.
Three uL of reagents (free 1-AMA (50% saturated solution of 1-aminoanthracene
in PBS) in columns 3, 4 as negative control and 1-AMA/apoferritin mixture (10 uM horse-spleen apoferritin in 50% saturated 1-aminoanthracene in PBS) in columns 1, 2, 5-48) was dispensed into 1536-well Greiner black assay plates. Compounds (23 nL) were transferred via Kalypsys pintool equipped with 1,536-pin array (10 nL slotted pins, V&P Scientific, San Diego, CA). Titration of the positive control, propofol, were delivered via pin transfer from separate control plates to the 2nd column of each assay plate. The starting concentration of the control, dissolved in DMSO, was at 160 mM, followed by two-fold dilution points in duplicate, for a total of 16 concentrations. The plates were incubated for 10 min at room temperature, and then read on an EnVision HTS multilabel reader (Perkin-Elmer, Waltham, MA) (end point read, 3 min/plate) using Fura2 BFP excitation filter (380 nm, bandwidth 10 nm) and fluorescein emission filter (535 nm, bandwidth 25 nm) set. A LANCE/DELFIA dichroic mirror with a cutoff wavelength at 400 nm was used to maximize signal accuracy and strength. […] Activity was computed as the normalized fluorescence response relative to free 1-AMA and 1-AMA/apoferritin complex values. […]
In the case of `N[C@@H](Cc1c[nH]c2ccccc12)c1nnc(SCc2c(F)cccc2Cl)o1`, the Potency was 28.2 µM (active).

`CCc1ccccc1NC(=O)c1sc2nc3c(cc2c1N)CN(Cc1ccccc1)CC3`: the Potency result was “inactive”.

As for `CCOCCCNC(=O)c1c(NC(=O)c2nc(SC)ncc2Cl)sc2c1CCCC2`, the Potency result is “inactive”.

As to `C[C@H]1C/C=C/[C@@H]2[C@@H]3O[C@]3(C)[C@@H](C)[C@H]3[C@H](Cc4ccccc4)NC(=O)[C@]32OC(=O)O/C=C/[C@](C)(O)C1=O`, the Potency result is “inactive”.

`COC(=O)c1ccccc1NC(=O)c1cc(-c2ccccc2O)no1`: the Potency entry was “inactive”.

The record behind these values is PubChem BioAssay AID485281 (National Center for Advancing Translational Sciences (NCATS), 2010).
